Assay results as given in PubChem BioAssay.

Biological target: Alpha-bungarotoxin (Bungarus multicinctus) (UniProt P60615)
Assay: alpha-bungarotoxin binders on microarray, profiling panel, artefact control for SMM control protein annotation, biochemical, small-molecule microarray, Alexa647 label, 635/667 nm fluorescence (AID 1117)
Conditions: alpha-BTX-A647 binding fluorescence, higher = more signal

Chain of Alpha-bungarotoxin (Bungarus multicinctus) (P60615 whole entry, looked up): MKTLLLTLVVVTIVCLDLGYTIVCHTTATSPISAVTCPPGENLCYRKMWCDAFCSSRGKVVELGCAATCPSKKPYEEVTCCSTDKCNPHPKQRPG

| Compound | composite z-score |
| --- | --- |
| CCCCCCCCCCC(O)C1C=CC2C(=O)N(c3ccccc3)C(=O)C2N1Nc1ccccc1F (stereo not given) | 0.533 |
| COc1ccc(C(O)C2C=CC3C(=O)N(c4ccccc4)C(=O)C3N2Nc2ccc(C(C)C)cc2)c2ccccc12 (stereo not given) | 2.55 |
| O=C1C2C=CC(C(O)c3cc(C(F)(F)F)cc(C(F)(F)F)c3)N(Nc3ccccc3F)C2C(=O)N1c1ccccc1 (stereo not given) | 0.383 |
| C=C(CCCC)C(=O)CC[C@@H](OC(=O)c1cccnc1)c1ccc(OCCO)cc1 | 0.172 |
| C=C(/C(=C/C[C@@H](OC(=O)c1ccncc1)c1cccc(OCCO)c1)c1cnc2ccccc2c1)C(C)C | 2.57 |
| CC(C)CNC(=O)[C@@]1(c2ccc([N+](=O)[O-])cc2)CC(=O)N(C2CCCCC2)[C@@H]1c1ccc(CO)cc1 | 0.0127 |
| C[C@]1(C(=O)O)c2ccccc2C(=O)N(Cc2ccc(OC(F)(F)F)cc2)[C@H]1c1ccc(CO)cc1 | 1.56 |
| C=C(COC)C(=O)CC[C@H](OC(=O)c1cccnc1)c1ccc(CO)o1 | -0.0505 |
| COCCOC(=O)N1C(=O)[C@@]2(c3cc(C#CCC(C(=O)OC)C(=O)OC)ccc31)[C@H](C(=O)NC[C@H](O)c1ccccc1)[C@H]1C(=O)O[C@H](c3ccccc3)[C@H](c3ccccc3)N1[C@@H]2c1ccc(O)cc1 | 0.195 |
| Cc1cccc([C@H]2C[C@H]3C(Br)=C[C@@H]2C(=O)[C@]32CO2)c1 | 0.106 |
| C=CCC(OC(C)=O)[C@@H]1[C@@H](N(Cc2ccc(-c3cccc(C(F)(F)F)c3)o2)C(=O)c2cccc3ccccc23)c2cc(OCCCO)ccc2N1C(=O)Cc1ccc(OC)cc1 (stereo not given in full) | -0.0191 |
| CC(C)C[C@@H]1NC(=O)[C@@]23C(=O)N[C@@H](Cc4ccccc4)C2[C@H](C)[C@@]2(C)O[C@H]2C3/C=C/C/C=C\CNC(=O)[C@@H](C)NC1=O (stereo not given in full) | -0.116 |
| CCOC(=O)C1=CCN(S(=O)(=O)c2ccc(C)cc2)C1c1ccccc1 (stereo not given) | 0.848 |
| COCCOC(=O)N1C(=O)[C@@]2(c3ccccc31)[C@H](c1ccccc1OCCO)N1[C@H](c3ccccc3)[C@H](c3ccccc3)OC(=O)[C@H]1[C@@H]2C(N)=O | 1.14 |
| C=C(COC)C(=O)CC[C@@H](OC(=O)c1cccnc1)c1ccccc1OCCO | -0.387 |
